Compound activity: PubChem BioAssay, Broad Institute
p53 mut binder – binds human mutant p53 on microarray; small molecule microarray binding, anti-GST fluorescence; calls only; 17,000 tested, 0.4% active;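 active = compounds whose four printed spots each glow above background more than chance allows, each with a p-value under 7%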
STAT3 SMM – binders of human STAT3; 17,000 tested, 0.2% active; AID 624138; P40763; Small molecule microarray, His-STAT3 binding, anti-His fluorescence; calls only;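 active = compounds whose four printed spots each show fluorescence over background unusually high for their array block, chance value under 7%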
NFkB SMM – binds human NF-kappa-B p105 on microarray; calls only; 17,000 tested, 1.3% active; Small molecule microarray, anti-His fluorescence binding; P19838;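 active = spot fluorescence over background significantly raised, with a chance value under 7% in all four replicate spots of the compound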;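 note: probe protein is his-tagged human p50 processed subunit at 1 µg/ml; raw spot fluorescence signals with no normalization applied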
Target sequence (P19838 1-433 limits assumed): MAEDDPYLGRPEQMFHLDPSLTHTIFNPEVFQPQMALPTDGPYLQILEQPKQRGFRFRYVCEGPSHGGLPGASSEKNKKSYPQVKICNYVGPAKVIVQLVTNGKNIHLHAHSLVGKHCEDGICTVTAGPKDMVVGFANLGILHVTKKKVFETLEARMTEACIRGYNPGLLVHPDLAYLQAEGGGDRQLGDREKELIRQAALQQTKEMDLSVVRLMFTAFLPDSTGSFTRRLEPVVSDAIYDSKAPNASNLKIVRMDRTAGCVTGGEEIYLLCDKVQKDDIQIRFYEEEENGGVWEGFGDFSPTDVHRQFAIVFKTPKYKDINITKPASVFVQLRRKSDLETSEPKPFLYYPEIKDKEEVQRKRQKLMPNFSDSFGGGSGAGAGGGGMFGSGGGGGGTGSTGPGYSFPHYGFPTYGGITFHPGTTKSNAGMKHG
c-Myc SMM – binds human c-Myc on microarray; calls only; AID 624141; small molecule microarray, His-c-Myc binding, anti-His fluorescence; P01106; 17,000 tested, 1.5% active;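 active = spot fluorescence over background with P-value below 7% in all four replicate spots, showing protein binding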;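 note: score is binary with 100 for all four spots passing and 0 otherwise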
Numbers without * were called inactive. Rows were chosen to be rich in hits. Some 2.1% of all compounds tested hit in one or more screens of this group.

How did CC(=O)Nc1cccc(NC(=O)c2cc(-c3ccccn3)nc3ccc(Cl)cc23)c1 do in these assays?
p53 mut binder: inactive; STAT3 SMM: inactive; NFkB SMM: inactive; c-Myc SMM: inactive

How did C[C@@H]1CN([C@H](C)CO)C(=O)c2cccc(NC(=O)NC3CCCCC3)c2O[C@H]1CN(C)C(=O)Nc1ccc(C(F)(F)F)cc1 do in these assays?
p53 mut binder: inactive; STAT3 SMM: inactive; NFkB SMM: active; c-Myc SMM: active

What do the screens show for `COc1cc(O)c2c(c1)O[C@H](c1ccc(O)c(O)c1)[C@@H](O)C2=O`?
p53 mut binder: inactive; STAT3 SMM: inactive; NFkB SMM: inactive; c-Myc SMM: inactive

What do the screens show for `O=C1N(Cc2ccccc2)Cc2ccccc2C[C@@]12N=C(c1ccc(OCCCO)cc1)O[C@H]2c1ccccc1`?
p53 mut binder: active; STAT3 SMM: inactive; NFkB SMM: active; c-Myc SMM: inactive

How did CCOC(=O)CCCSc1nc2c(c(C(F)(F)F)c1C#N)CC(C)CC2 (stereo not drawn) do in these assays?
p53 mut binder: inactive; STAT3 SMM: inactive; NFkB SMM: inactive; c-Myc SMM: inactive

How did COc1ccc(CCNC(=O)c2ccc(-c3cccc(C(F)(F)F)c3)o2)cc1OC do in these assays?
p53 mut binder: inactive; STAT3 SMM: inactive; NFkB SMM: inactive; c-Myc SMM: inactive

Results for CC1CCC2(NC1)OC1CC3C4CC=C5CC(O[C@@H]6O[C@H](CO)[C@@H](O[C@@H]7O[C@@H](C)[C@H](O)[C@@H](O)[C@H]7O)[C@H](O)[C@H]6O)CCC5(C)C4CCC3(C)C1C2C (stereo partly drawn) ?
p53 mut binder: inactive; STAT3 SMM: inactive; NFkB SMM: active; c-Myc SMM: inactive

What do the screens show for `COCCOC(=O)N1C(=O)[C@@]2(c3cc(C#CC4=CCCCC4)ccc31)[C@H](C(=O)N1CCN(c3ncccn3)CC1)[C@H]1C(=O)O[C@H](c3ccccc3)[C@H](c3ccccc3)N1[C@@H]2c1ccccc1OCCO`?
p53 mut binder: inactive; STAT3 SMM: inactive; NFkB SMM: active; c-Myc SMM: inactive

What do the screens show for `C[C@H]1CN([C@@H](C)CO)C(=O)Cc2cc(NS(=O)(=O)c3ccc(Cl)cc3)ccc2O[C@@H]1CN(C)CC1CCCCC1`?
p53 mut binder: active; STAT3 SMM: inactive; NFkB SMM: active; c-Myc SMM: active

Results for O=C1O[C@@H](c2ccccc2)[C@@H](c2ccccc2)N2[C@@H](c3ccc(O)cc3)[C@]3(C(=O)Nc4ccc(C#CCCO)cc43)[C@@H](C(=O)N3CCCCCCC3)[C@H]12 ?
p53 mut binder: inactive; STAT3 SMM: inactive; NFkB SMM: inactive; c-Myc SMM: inactive

Results for Cc1cccnc1NC(=S)NC(=O)c1cncc(Br)c1 ?
p53 mut binder: inactive; STAT3 SMM: inactive; NFkB SMM: inactive; c-Myc SMM: active

What do the screens show for `C[C@@H]1CN([C@@H](C)CO)C(=O)c2cc(NC(=O)Nc3ccc(F)cc3)ccc2O[C@@H](C)CCCCO[C@H]1CN(C)C(=O)Cc1ccccc1`?
p53 mut binder: inactive; STAT3 SMM: inactive; NFkB SMM: active; c-Myc SMM: active

Results for C[C@@H]1CN([C@@H](C)CO)C(=O)c2cccc(NC(=O)C3CCOCC3)c2O[C@H]1CN(C)Cc1ccc(Cl)c(Cl)c1 ?
p53 mut binder: inactive; STAT3 SMM: inactive; NFkB SMM: inactive; c-Myc SMM: active

How did CCOC(=O)Cc1cc(=O)[nH]c(Nc2nc3ccccc3o2)n1 do in these assays?
p53 mut binder: active; STAT3 SMM: inactive; NFkB SMM: inactive; c-Myc SMM: inactive

How did C[C@H]1CN([C@@H](C)CO)C(=O)c2cccc(NC(=O)NC3CCCCC3)c2O[C@H]1CN(C)C(=O)NC1CCCCC1 do in these assays?
p53 mut binder: inactive; STAT3 SMM: inactive; NFkB SMM: active; c-Myc SMM: active

What do the screens show for `Cn1c2ccccc2c2nnc(SCC(=O)c3ccc(Cl)cc3)nc21`?
p53 mut binder: inactive; STAT3 SMM: inactive; NFkB SMM: inactive; c-Myc SMM: active

What do the screens show for `COc1ccc(NC(=O)N(C)C[C@@H]2Oc3ncc(-c4cccc(C(F)(F)F)c4)cc3C(=O)N([C@H](C)CO)C[C@@H]2C)cc1`?
p53 mut binder: inactive; STAT3 SMM: inactive; NFkB SMM: inactive; c-Myc SMM: inactive

Results for N#CCCSCc1ccc2oc(C(=O)O)cc2c1 ?
p53 mut binder: inactive; STAT3 SMM: inactive; NFkB SMM: inactive; c-Myc SMM: active

What do the screens show for `C[C@@H]1CCCCO[C@H](CN(C)C(=O)CCC(F)(F)F)[C@@H](C)CN([C@H](C)CO)C(=O)c2cc(NC(=O)c3ccncc3)ccc2O1`?
p53 mut binder: inactive; STAT3 SMM: inactive; NFkB SMM: inactive; c-Myc SMM: inactive

How did CC(C)NC(=O)N(C)C[C@H]1OCCCC[C@H](C)Oc2ccc(NC(=O)c3ccncc3)cc2C(=O)N([C@@H](C)CO)C[C@H]1C do in these assays?
p53 mut binder: inactive; STAT3 SMM: inactive; NFkB SMM: inactive; c-Myc SMM: inactive

How did CC1=C(CO)C(=O)OC([C@@H](C)[C@H]2CCC3C4CC=C5C[C@@H](O[C@@H]6O[C@H](CO)[C@@H](O)[C@H](O)[C@H]6O)C[C@H](O)[C@]5(C)C4CC[C@@]32C)C1 (stereo partly drawn) do in these assays?
p53 mut binder: inactive; STAT3 SMM: inactive; NFkB SMM: inactive; c-Myc SMM: inactive

What do the screens show for `O=C1c2ccccc2C(=O)N1CC1CCN(Cc2cccc(OCCO)c2)CC1`?
p53 mut binder: inactive; STAT3 SMM: inactive; NFkB SMM: inactive; c-Myc SMM: active

What do the screens show for `COc1cc2c(cc1OC)CN(C(=O)[C@@H]1[C@H]3C(=O)O[C@H](c4ccccc4)[C@H](c4ccccc4)N3[C@H](c3ccc(OCCO)cc3)[C@@]13C(=O)Nc1ccc(C#CC4(O)CCCCCC4)cc13)CC2`?
p53 mut binder: inactive; STAT3 SMM: inactive; NFkB SMM: active; c-Myc SMM: inactive

Results for CC1=C(CC/C(C)=C/C(=O)O)[C@@]2(C)CCCC(C)(C)C2CC1 (stereo partly drawn) ?
p53 mut binder: inactive; STAT3 SMM: inactive; NFkB SMM: inactive; c-Myc SMM: inactive

Results for C[C@@H]1CN([C@@H](C)CO)C(=O)c2cc(NC(=O)Nc3cccc4ccccc34)ccc2O[C@@H](C)CCCCO[C@@H]1CN(C)CC1CCCCC1 ?
p53 mut binder: inactive; STAT3 SMM: inactive; NFkB SMM: active; c-Myc SMM: active

What do the screens show for `O=C(Nc1ccccc1)N[C@@H](Cc1ccccc1)Cn1cc(CN2C(=O)COC[C@H]2c2ccccc2)nn1`?
p53 mut binder: inactive; STAT3 SMM: inactive; NFkB SMM: inactive; c-Myc SMM: inactive

What do the screens show for `Cc1noc(C)c1NC(=O)Nc1ccc2c(c1)C(=O)N([C@H](C)CO)C[C@H](C)[C@@H](CN(C)C(=O)C1CCCCC1)OCCCC[C@@H](C)O2`?
p53 mut binder: inactive; STAT3 SMM: inactive; NFkB SMM: inactive; c-Myc SMM: inactive
